According to PubChem BioAssay (NCATS):
Records with an inconclusive call do not appear. Calls of active or inactive are those of the source. Unless noted, the call rests on the fitted dose curve; in most records, active means well fitted curve in the direction sought with a large enough effect; inconclusive means small, poorly fitted or top-dose-only effect, or another doubt; inactive means no such curve, though single readings can be large; an effect the other way counts as inactive or inconclusive.

Tests used:
[1] = target: Glucocorticoid receptor (Homo sapiens) (UniProt P04150); experiment: GR-GFP Redistribution (AID 450;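 active means compounds whose dose series gives a full or clear partial fitted curve of increased nuclear translocation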; further: potency means the concentration at half of the fitted maximal effect)
[2] = target: Glucocorticoid receptor (Homo sapiens) (UniProt P04150); experiment: GR-EFC Redistribution (AID 451; calls by dose curve; further: potency means the concentration at half of the fitted maximal effect); conditions: CHO-K1 GR-EFC translocation, beta-gal luminescence, 2 h
Outline: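 CHO-K1 cells stably expressing nuclear-localized β-gal enzyme acceptor and GR fused C-terminally to the enzyme donor fragment; ligand-driven nuclear translocation restores β-gal by complementation. Compounds titrated up to 46 uM final, 2 h at 37 °C; luminescence read.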

[3] = target: Mitogen-activated protein kinase 10 (Mus musculus) (UniProt Q61831); experiment: JNK3 AlphaScreen Assay (AID 530; active means well fitted curve in either direction with a large enough effect, not every such curve was filed as active;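 further: kinase came from lysate of stimulated human HepG2 cells; signal reports phosphorylation of biotinylated GST-cJun 1-79 at Ser73 with 10 µM ATP; on the % scale 0 is the no-effect control and ±100 the full control effect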)
Outline: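 Phosphorylation of biotinylated GST-cJun(1-79) at Ser73 is measured by AlphaScreen proximity luminescence. Enzyme is JNK3 in HepG2 lysates activated with interleukin-1beta and tumor necrosis factor alpha; ATP is 10 uM final.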

[4] = target: 3',5'-cyclic-AMP phosphodiesterase 4B (Homo sapiens) (UniProt Q07343); experiment: qHTS Assay for Inhibitors of PDE-IV (AID 607; active means well fitted activation curve with a large enough effect in the main read-out, with a control signal flat, not every such curve was filed as active; further: % of control where 0% means no effect)
Outline: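 The readout is membrane depolarisation from a cAMP-sensing CNG channel, detected with a potential dye at ex 535/em 590. Cells were HEK293-derived (endogenous PDE-IV) at 1000 cells/well, titrated up to 22.9 uM final.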

[5] = target: Cytochrome P450 3A4 (Homo sapiens) (UniProt P08684); experiment: qHTS Assay for Activators of Cytochrome P450 3A4 (AID 885); further: nearly all actives have a fitted effect of over 65% in size
Outline: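 Activators are scored by enhanced luminescence from CYP3A4 conversion of luciferin-PPXE (25uM, equal to KM) to luciferin, after 60 min at RT with an NADPH-regenerating system.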

[6] = target: ATP-dependent 6-phosphofructokinase (Trypanosoma brucei brucei) (UniProt O15648); experiment: qHTS Assay to Find Inhibitors of T. brucei phosphofructokinase: hit validation (AID 492961);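 further: luminescence reports ADP formed as PFK phosphorylates fructose-6-phosphate with ATP; on the % scale 0 is the no-effect control and ±100 the full control effect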
Outline: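 Reaction: 0.1 M triethanolamine pH 8.0, 5 mM MgCl2, F6P 0.5 mM, ATP 0.1 mM, PFK 1.25 nM, 45 min RT. Read-out: ADP-Glo luminescence. Analysis: concentration-response fits, classed by r2 and efficacy.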

[7] = target: Ubiquitin carboxyl-terminal hydrolase 1 (Homo sapiens) (UniProt O94782); experiment: Inhibitors of USP1/UAF1: Pilot qHTS (AID 504865);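 further: rhodamine fluorescence freed from ubiquitin-rhodamine substrate followed over time; top concentration of the series differs between compounds; on the % scale 0 is the no-effect control and ±100 the full control effect; nearly all actives have a fitted effect of over 35% in size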
Outline: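 USP1/UAF1 complex at 1 nM preincubated 15 min at room temperature with compound, then Ub-Rho substrate added at 150 nM final. Fluorescence (480/540 nm) read kinetically in 50 mM HEPES pH 7.8, 0.5 mM EDTA, 1 mM TCEP, 0.1 mg/ml BSA, 0.01% Tween-20.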

[8] = target: Luciferin 4-monooxygenase (Photinus pyralis) (UniProt P08659); experiment: Biochemical firefly luciferase enzyme assay for NPC (AID 624030);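 further: purified P. pyralis luciferase at 10 nM with luciferin and ATP substrate; 0% = DMSO and -100% = full luciferase inhibition by PTC124 control; nearly all actives have a fitted effect of over 70% in size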
Outline: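 Counter-screen for direct inhibition of the luciferase enzyme by approved-drug library compounds, run at 10 nM enzyme in 50 mM Tris acetate (final). Luminescence was read within 5 min of enzyme-buffer addition and normalized to PTC124 versus DMSO (0%).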

[9] = S16 Schwann cell viability assay (CellTiter-Glo assay) (AID 624031);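 further: cellular ATP luminescence as a viability measure; plate controls were DMSO-treated cells for no effect and cell-free wells for full effect; nearly all actives have a fitted effect of over 70% in size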
Outline: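 This viability control uses native rat S16 Schwann cells grown in DMEM plus 10% FBS. After a 24 h compound treatment at 37 °C, CellTiter-Glo luminescence reports ATP content, scaled against DMSO-treated and cell-free wells.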

[10] = S16 Schwann cell PMP22 intronic element beta-lactamase assay (AID 624044; calls by dose curve;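 further: 0% = DMSO and -100% = potassium clavulanate positive control; nearly all actives have a fitted effect of over 15% in size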); conditions: S16 rat Schwann cells, PMP22 element beta-lactamase FRET, 24 h; ratio activity, negative = inhibition: at 38.3 µM (top of the series)
Outline: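 Beta-lactamase reporter under a PMP22 intronic regulatory element in stable S16 rat Schwann cells; 24 h compound exposure. 460 nm blue signal normalized between DMSO (0%) and potassium clavulanate, with 535 nm FRET tracking viability; curves classed by r2 and response.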

[11] = qHTS profiling for inhibitors of Plasmodium falciparum proliferation (AID 504749);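 further: 0% = DMSO vehicle and full inhibition = artemisinin control; nearly all actives have a fitted effect of over 60% in size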; conditions: P. falciparum in erythrocytes, SYBR Green DNA, 72 h, at 12.8 µM (top of the series)
Outline: (§1)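 Quantitative HTS: compounds pinned into medium, infected erythrocytes added (0.3% parasitemia, 2.5% hematocrit), 72 h culture at 37 C under 5% CO2. Saponin/Triton lysis with SYBR Green I, overnight RT, then fluorescence read.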

[12] = tested on: 3D7; experiment: as above; conditions: P. falciparum in erythrocytes, SYBR Green DNA, 72 h; series mostly up to 28.7 µM
Outline: as §1

[13] = tested on: 7G8; experiment: as above; conditions: P. falciparum in erythrocytes, SYBR Green DNA, 72 h; series mostly up to 28.7 µM
Outline: as §1

[14] = tested on: AA1029; experiment: as above; conditions: P. falciparum in erythrocytes, SYBR Green DNA, 72 h; series mostly up to 28.7 µM
Outline: as §1

[15] = tested on: AS120; experiment: as above; conditions: P. falciparum in erythrocytes, SYBR Green DNA, 72 h; series mostly up to 28.7 µM
Outline: as §1

[16] = tested on: ATS189; experiment: as above; conditions: P. falciparum in erythrocytes, SYBR Green DNA, 72 h; series mostly up to 28.7 µM
Outline: as §1

[17] = tested on: ATS95; experiment: as above; conditions: P. falciparum in erythrocytes, SYBR Green DNA, 72 h; series mostly up to 28.7 µM
Outline: as §1

[18] = tested on: C2A; experiment: as above; conditions: P. falciparum in erythrocytes, SYBR Green DNA, 72 h; series mostly up to 28.7 µM
Outline: as §1

[19] = tested on: CP185; experiment: as above; conditions: P. falciparum in erythrocytes, SYBR Green DNA, 72 h; series mostly up to 28.7 µM
Outline: as §1

[20] = tested on: CP191; experiment: as above; conditions: P. falciparum in erythrocytes, SYBR Green DNA, 72 h; series mostly up to 28.7 µM
Outline: as §1

[21] = tested on: CP192; experiment: as above; conditions: P. falciparum in erythrocytes, SYBR Green DNA, 72 h; series mostly up to 28.7 µM
Outline: as §1

[22] = tested on: CP194; experiment: as above; conditions: P. falciparum in erythrocytes, SYBR Green DNA, 72 h; series mostly up to 28.7 µM
Outline: as §1

[23] = tested on: CP201; experiment: as above; conditions: P. falciparum in erythrocytes, SYBR Green DNA, 72 h; series mostly up to 28.7 µM
Outline: as §1

[24] = tested on: CP203; experiment: as above; conditions: P. falciparum in erythrocytes, SYBR Green DNA, 72 h; series mostly up to 28.7 µM
Outline: as §1

[25] = tested on: CP211; experiment: as above; conditions: P. falciparum in erythrocytes, SYBR Green DNA, 72 h; series mostly up to 28.7 µM
Outline: as §1

[26] = tested on: CP217; experiment: as above; conditions: P. falciparum in erythrocytes, SYBR Green DNA, 72 h; series mostly up to 28.7 µM
Outline: as §1

[27] = tested on: CP237; experiment: as above; conditions: P. falciparum in erythrocytes, SYBR Green DNA, 72 h; series mostly up to 28.7 µM
Outline: as §1

[28] = tested on: CP238; experiment: as above; conditions: P. falciparum in erythrocytes, SYBR Green DNA, 72 h; series mostly up to 28.7 µM
Outline: as §1

[29] = tested on: CP247; experiment: as above; conditions: P. falciparum in erythrocytes, SYBR Green DNA, 72 h; series mostly up to 28.7 µM
Outline: as §1

[30] = tested on: CP250; experiment: as above; conditions: P. falciparum in erythrocytes, SYBR Green DNA, 72 h; series mostly up to 28.7 µM
Outline: as §1

[31] = tested on: CP252; experiment: as above; conditions: P. falciparum in erythrocytes, SYBR Green DNA, 72 h; series mostly up to 28.7 µM
Outline: as §1

[32] = tested on: CP256; experiment: as above; conditions: P. falciparum in erythrocytes, SYBR Green DNA, 72 h; series mostly up to 28.7 µM
Outline: as §1

[33] = tested on: CP260; experiment: as above; conditions: P. falciparum in erythrocytes, SYBR Green DNA, 72 h; series mostly up to 28.7 µM
Outline: as §1

Sequence of Glucocorticoid receptor (Homo sapiens) (P04150 whole entry, looked up, the tested form may be a part): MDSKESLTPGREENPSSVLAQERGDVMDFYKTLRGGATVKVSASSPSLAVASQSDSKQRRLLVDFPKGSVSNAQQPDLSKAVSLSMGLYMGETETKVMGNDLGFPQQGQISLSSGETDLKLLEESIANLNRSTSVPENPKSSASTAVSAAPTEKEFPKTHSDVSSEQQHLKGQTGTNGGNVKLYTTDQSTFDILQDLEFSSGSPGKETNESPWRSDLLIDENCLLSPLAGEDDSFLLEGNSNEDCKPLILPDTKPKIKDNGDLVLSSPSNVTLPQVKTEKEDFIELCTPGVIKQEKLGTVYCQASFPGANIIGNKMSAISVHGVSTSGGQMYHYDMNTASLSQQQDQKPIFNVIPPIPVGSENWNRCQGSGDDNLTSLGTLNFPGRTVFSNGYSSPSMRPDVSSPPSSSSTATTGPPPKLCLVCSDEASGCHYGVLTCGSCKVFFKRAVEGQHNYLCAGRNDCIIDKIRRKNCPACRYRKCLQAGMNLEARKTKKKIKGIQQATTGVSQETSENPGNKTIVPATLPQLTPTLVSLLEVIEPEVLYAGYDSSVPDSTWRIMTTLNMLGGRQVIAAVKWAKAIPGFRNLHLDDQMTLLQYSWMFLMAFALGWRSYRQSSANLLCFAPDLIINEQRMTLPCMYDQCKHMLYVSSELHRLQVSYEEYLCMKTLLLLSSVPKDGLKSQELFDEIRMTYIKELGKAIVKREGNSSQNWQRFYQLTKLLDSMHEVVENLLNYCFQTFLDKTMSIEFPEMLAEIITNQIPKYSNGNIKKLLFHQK
Sequence of Luciferin 4-monooxygenase (Photinus pyralis) (P08659 whole entry, looked up): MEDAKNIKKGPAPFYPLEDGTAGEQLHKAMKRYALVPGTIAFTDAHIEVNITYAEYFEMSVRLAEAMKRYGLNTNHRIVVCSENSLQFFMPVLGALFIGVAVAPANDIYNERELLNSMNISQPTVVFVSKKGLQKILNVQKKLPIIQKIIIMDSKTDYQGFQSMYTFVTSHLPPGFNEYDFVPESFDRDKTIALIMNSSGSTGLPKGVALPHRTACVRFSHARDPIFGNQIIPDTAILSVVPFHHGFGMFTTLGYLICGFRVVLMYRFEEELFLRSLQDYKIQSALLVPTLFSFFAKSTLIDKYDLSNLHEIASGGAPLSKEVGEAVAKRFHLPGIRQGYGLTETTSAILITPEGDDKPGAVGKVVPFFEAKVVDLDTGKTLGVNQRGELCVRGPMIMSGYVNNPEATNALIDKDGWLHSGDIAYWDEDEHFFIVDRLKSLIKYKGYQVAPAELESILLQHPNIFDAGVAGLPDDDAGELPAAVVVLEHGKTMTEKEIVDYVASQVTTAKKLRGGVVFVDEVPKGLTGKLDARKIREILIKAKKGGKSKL
Sequence of Ubiquitin carboxyl-terminal hydrolase 1 (Homo sapiens) (O94782 whole entry, looked up): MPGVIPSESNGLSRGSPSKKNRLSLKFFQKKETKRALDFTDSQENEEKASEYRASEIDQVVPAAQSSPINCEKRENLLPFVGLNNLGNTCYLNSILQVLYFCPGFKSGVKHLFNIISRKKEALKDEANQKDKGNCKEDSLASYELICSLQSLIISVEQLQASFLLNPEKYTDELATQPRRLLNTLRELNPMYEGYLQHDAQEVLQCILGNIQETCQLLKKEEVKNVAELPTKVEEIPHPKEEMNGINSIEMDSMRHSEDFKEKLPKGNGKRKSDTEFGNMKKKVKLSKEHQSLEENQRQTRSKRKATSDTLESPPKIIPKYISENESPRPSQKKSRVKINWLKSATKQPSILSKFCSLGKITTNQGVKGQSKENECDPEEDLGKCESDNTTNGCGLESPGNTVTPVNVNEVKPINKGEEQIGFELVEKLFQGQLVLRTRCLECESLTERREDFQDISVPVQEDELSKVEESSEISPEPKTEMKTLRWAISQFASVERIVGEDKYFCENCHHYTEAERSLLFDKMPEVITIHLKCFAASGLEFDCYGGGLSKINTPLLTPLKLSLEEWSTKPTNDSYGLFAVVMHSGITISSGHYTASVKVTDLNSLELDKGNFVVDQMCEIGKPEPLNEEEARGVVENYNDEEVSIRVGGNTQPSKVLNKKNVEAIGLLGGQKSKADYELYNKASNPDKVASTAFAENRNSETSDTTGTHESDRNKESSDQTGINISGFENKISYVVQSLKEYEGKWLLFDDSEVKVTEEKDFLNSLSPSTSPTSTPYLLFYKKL
Sequence of 3',5'-cyclic-AMP phosphodiesterase 4B (Homo sapiens) (Q07343 whole entry, looked up): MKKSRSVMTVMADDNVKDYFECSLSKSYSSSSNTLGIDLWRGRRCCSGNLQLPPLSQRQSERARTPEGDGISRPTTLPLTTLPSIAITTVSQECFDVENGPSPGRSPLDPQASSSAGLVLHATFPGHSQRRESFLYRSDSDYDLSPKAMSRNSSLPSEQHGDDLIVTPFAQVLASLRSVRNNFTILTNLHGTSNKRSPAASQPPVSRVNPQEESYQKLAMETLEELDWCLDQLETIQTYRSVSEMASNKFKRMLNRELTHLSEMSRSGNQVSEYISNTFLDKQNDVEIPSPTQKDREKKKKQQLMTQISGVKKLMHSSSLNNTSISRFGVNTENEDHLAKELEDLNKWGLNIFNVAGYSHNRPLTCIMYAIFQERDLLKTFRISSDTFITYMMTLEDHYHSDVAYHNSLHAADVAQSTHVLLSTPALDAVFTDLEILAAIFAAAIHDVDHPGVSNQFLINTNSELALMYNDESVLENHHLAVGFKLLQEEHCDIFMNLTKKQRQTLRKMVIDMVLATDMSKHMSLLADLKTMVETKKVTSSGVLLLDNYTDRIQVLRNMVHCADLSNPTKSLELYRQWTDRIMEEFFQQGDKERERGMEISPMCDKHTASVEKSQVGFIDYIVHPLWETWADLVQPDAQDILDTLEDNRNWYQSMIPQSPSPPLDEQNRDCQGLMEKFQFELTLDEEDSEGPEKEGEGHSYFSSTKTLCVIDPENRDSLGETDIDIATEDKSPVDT
Sequence of ATP-dependent 6-phosphofructokinase (Trypanosoma brucei brucei) (O15648 whole entry, looked up): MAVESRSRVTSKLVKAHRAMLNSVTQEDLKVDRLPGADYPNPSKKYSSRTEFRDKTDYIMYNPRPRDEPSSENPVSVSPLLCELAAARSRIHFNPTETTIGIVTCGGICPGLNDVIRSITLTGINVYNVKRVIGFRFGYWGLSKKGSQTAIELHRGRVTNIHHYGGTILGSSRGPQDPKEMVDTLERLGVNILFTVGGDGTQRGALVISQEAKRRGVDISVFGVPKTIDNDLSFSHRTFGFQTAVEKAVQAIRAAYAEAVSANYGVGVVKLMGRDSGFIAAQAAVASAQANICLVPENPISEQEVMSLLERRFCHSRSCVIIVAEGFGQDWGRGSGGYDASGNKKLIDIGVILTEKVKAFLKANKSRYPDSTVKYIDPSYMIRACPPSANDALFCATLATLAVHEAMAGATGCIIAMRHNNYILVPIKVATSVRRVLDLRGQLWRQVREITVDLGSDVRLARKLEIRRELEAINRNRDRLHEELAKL
Sequence of Cytochrome P450 3A4 (Homo sapiens) (P08684 whole entry, looked up): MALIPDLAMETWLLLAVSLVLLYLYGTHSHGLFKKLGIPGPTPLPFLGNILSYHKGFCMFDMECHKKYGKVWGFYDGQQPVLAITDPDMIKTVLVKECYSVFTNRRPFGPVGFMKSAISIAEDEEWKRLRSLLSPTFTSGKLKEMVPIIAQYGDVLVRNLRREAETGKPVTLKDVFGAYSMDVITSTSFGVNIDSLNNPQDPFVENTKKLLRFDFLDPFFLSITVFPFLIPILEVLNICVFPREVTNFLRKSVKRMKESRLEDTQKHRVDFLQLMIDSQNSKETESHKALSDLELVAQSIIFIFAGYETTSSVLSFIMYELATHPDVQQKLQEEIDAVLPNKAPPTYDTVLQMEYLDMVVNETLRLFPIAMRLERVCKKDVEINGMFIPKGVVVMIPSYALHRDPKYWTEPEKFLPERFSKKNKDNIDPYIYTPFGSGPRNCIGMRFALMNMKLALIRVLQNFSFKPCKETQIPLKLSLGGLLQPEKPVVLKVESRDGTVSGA

CCCC[C@H]1C(=O)N(c2ccccc2)N(c2ccc(O)cc2)C1=O
inactive: Potency [1] > 20.6 µM | Potency [2] > 20.6 µM | Potency [3] | Potency [4] | Potency [5] | Potency [6] | Potency [7] | Potency [8] | Potency [9] | Potency [10] | activity, negative = inhibition ([11]; parasite line A) -7.31% | activity, negative = inhibition ([11]; parasite line B) 3.99% | Potency [12] | Potency [13] | Potency [14] | Potency [15] | Potency [16] | Potency [17] | Potency [18] | Potency [19] | Potency [20] | Potency [21] | Potency [22] | Potency [23] | Potency [24] | Potency [25] | Potency [26] | Potency [27] | Potency [28] | Potency [29] | Potency [30] | Potency [31] | Potency [32] | Potency [33]
